Out of some 340,000 compounds screened, about 6,200 (1.8%) were called active. Where a call stands in place of a potency, no number is given. Inconclusive results (about 10%) are left out. Calls come from the whole dose curve; as a rule, active = well fitted activation curve with a large enough effect; inconclusive = small, poorly fitted or top-dose-only effect; inactive = no such curve, though single readings can be large or run the other way. This excerpt belongs to a sample that is enriched for actives.
Experiment: A quantitative high throughput screen for small molecules that induce DNA re-replication in SW480 colon adenocarcinoma cells. Note: nearly all actives have a fitted effect of over 55% in size.
Conditions: Hoechst DNA content imaging, 48 h; series mostly up to 46.1 µM
In short: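 SW480 cells exposed to compounds for 48 hr at 37 C, 5% CO2, then Hoechst-stained 40 min. Nuclear DNA content imaged by fluorescence scanning (405 nm excitation, 500-530 nm emission); re-replication scored as increased high-intensity nuclei.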
Potency is the fitted concentration of half-maximal effect.

| SMILES | Potency |
| --- | --- |
| Cn1ccc(NC(=O)Nc2ccc(Cl)cc2)n1 | inactive |
| O=C(O)C(c1cccs1)C1(O)CCCCC1 (configuration not stated) | inactive |
| Nc1ncnc2c1ncn2[C@@H]1O[C@H](CNS(=O)(=O)c2ccc(-c3ccno3)s2)[C@@H](O)[C@H]1O | inactive |
| CC(C)N(C(=O)[C@H]1C[C@H](CC(=O)NC(C)(C)C)C(=O)N2CCc3c([nH]c4ccc(Cl)cc34)[C@]12C)C(C)C | inactive |
| CCC(=O)NC(=S)Nc1ccc(NC(=O)c2ccco2)c(Cl)c1 | inactive |
| COc1ccc(CNCCCn2cnc3c(OCc4ccccc4)ncnc32)cc1 | inactive |
| COc1cc(/C=C2/SC(=S)N(Cc3ccccc3)C2=O)cc(OC)c1O | inactive |
| Cc1cccc(OCC(=O)OCC(=O)Nc2ccc(Cl)cn2)c1 | inactive |
| Cc1cc(-c2ccc(C)c(S(=O)(=O)NC(C)Cc3ccco3)c2)on1 (configuration not stated) | inactive |
| Cc1ccc(NC(=O)CN(C)C(=O)c2ccc(Cl)c(S(=O)(=O)NCc3ccco3)c2)cc1 | inactive |
| Cc1ccc(-c2cc(=O)c3ccc(F)cc3[nH]2)cc1 | inactive |
| O=C(N/N=C/c1ccccc1O)C1CCCC1 | 4.61 µM (active) |
| Cc1cc(C2=NNC(=Nc3ccc(S(=O)(=O)N4CCOCC4)cc3)SC2)c(C)n1CC1CCCO1 (configuration not stated) | 3.66 µM (active) |
| COc1ccc(N=C(C)c2sc3ccccc3c2O)cc1 | inactive |
| Cc1cccc(NC(=O)c2ccc(S(=O)(=O)N(C)c3ccccc3)cc2)n1 | inactive |
| Cc1ccc(NC(=O)CC(=O)Nc2ccc(C)cc2)cc1 | inactive |
| COc1ccc(CCN2CC(C(=O)OCC(=O)NCc3ccccc3Cl)CC2=O)cc1OC (configuration not stated) | inactive |
| C[C@]12CC[C@H](O)CC1=CCC1C2CC[C@@]2(C)C1CC[C@@H]2NC(=O)CCC(=O)O (some centres not stated) | inactive |
| CCOC(=O)C1=CN(Cc2ccc(Br)cc2)S(=O)(=O)N(C)C1C (configuration not stated) | inactive |
| CN(NC(=O)c1ccccc1F)c1nc(C(F)(F)F)nc2ccccc12 | 0.517 µM (active) |
| O=C(Cc1ccc([N+](=O)[O-])cc1)NCCc1ccc2c(c1)OCO2 | inactive |
| O=C(Nc1nnc(Cc2ccc(Cl)cc2)s1)c1cccnc1 | 18.4 µM (active) |
| CCCc1cc(=O)[nH]c(SCC(=O)Nc2ccc(C(=O)Nc3ccccc3OC)cc2)n1 | inactive |

| SMILES | Potency |
| --- | --- |
| COc1cc2c(cc1CNC[C@H]1O[C@@H](n3cnc(C(N)=O)n3)[C@H](O)[C@@H]1O)OCO2 | inactive |
| COC(=O)c1ccc(CNC(=O)Cn2cc(C)c(=O)[nH]c2=O)cc1 | inactive |
| O=C(c1cnccn1)N1CCN(S(=O)(=O)c2cccc(Cl)c2)CC1 | inactive |
| Cc1nnc(NC(=O)CSc2nccn2-c2cccc(C)c2C)s1 | 8.2 µM (active) |
| O=C(NNC(=O)C1CCCC1)c1ccc(F)cc1 | inactive |
| COc1ccccc1CNC(=O)c1ccc(Cl)c(S(=O)(=O)N2CCCC2)c1 | inactive |
| CCn1c(=S)[nH]c2cc(S(=O)(=O)N3CCOCC3)ccc21 | inactive |
| Cc1nn(-c2ccc(F)cc2)c(Cl)c1/C=C(/CCC(=O)O)c1nc2ccccc2s1 | inactive |
| O=C1CN(C(=O)COC(=O)/C=C/c2ccc(F)cc2)c2ccccc2N1 | inactive |
| C#CCOCCOCCOCCNc1nc(N2CCN(C(=O)C([C@@H](C)O)n3cc([C@@H](N)CCCCN)nn3)CC2)nc(N2CCN(C(=O)[C@H](CCCCN)n3cc(CN)nn3)CC2)n1 (some centres not stated) | inactive |
| CCOC(=O)C1(CCOc2ccccc2)CCN(Cc2cc(OC)c(O)cc2Cl)CC1 | inactive |
| O=S(=O)(NCc1ccc(Cl)cc1Cl)c1cccs1 | inactive |
| CN(CC(=O)O)C(=O)c1ccccc1 | inactive |
| O=C(CSc1ncn[nH]1)Nc1ccc(Br)cc1Br | inactive |
| Cn1nc(-c2ccccc2)c(CSc2cccc(Cl)c2)c1Cl | 16.4 µM (active) |
| NC(=O)c1ccc(NC(=O)COC(=O)c2c3c(nc4ccccc24)/C(=C\c2ccc4c(c2)OCO4)CCC3)cc1 | 7.31 µM (active) |
| Cc1cc(C)nc(NC(=O)Nc2ccccc2C(F)(F)F)n1 | 16.4 µM (active) |
| Cc1cc(C(=O)Nc2c(C)n(C)n(-c3ccccc3)c2=O)cs1 | inactive |
| CCOc1ccccc1NC(=O)CCc1ccc(C)o1 | inactive |
| O=C1c2ccccc2C(=O)N1CCC#Cc1ccc2cc(C3(O)CCCCC3)oc(=O)c2c1 | inactive |
| COc1ccc(C(=O)Nc2cccc(/C=C(/CCC(=O)O)c3nc4ccccc4s3)c2)cc1 | inactive |
| COc1ccc(Br)cc1/C=N/Nc1ccc(S(=O)(=O)Nc2ccccc2C(=O)O)cc1[N+](=O)[O-] | inactive |
| C=CCC[C@H](Cc1ccc(F)cc1)C(=O)OC[C@H](C)NC(=O)[C@H](CC=C)CC(=O)N(CCO)Cc1ccccc1 | inactive |

| SMILES | Potency |
| --- | --- |
| COc1ccc2c(CC(=O)NNC(=O)c3ccccc3F)coc2c1 | inactive |
| Cc1ccc(S(=O)(=O)CCC(=O)OCC(=O)N(C)Cc2ccccc2)cc1 | inactive |
| O=C(Nc1ccccc1Cl)Nc1cccc2cccnc12 | inactive |
| O=C(NNC(=O)c1ccccc1O)c1ccccc1O | 1.64 µM (active) |
| C#CCOCCOCCOCCNc1nc(N2CCN(C(=O)[C@H](CO)n3cc([C@@H](N)C(C)C)nn3)CC2)nc(N2CCN(C(=O)[C@H](CCC(=O)O)n3cc([C@@H](N)[C@H](C)CC)nn3)CC2)n1 | inactive |
| O=C(c1cccs1)N1CCCC(c2nc(-c3ccc(F)cc3)no2)C1 (configuration not stated) | inactive |
| Cc1cccn2c(=O)c3cc(C#N)c(=NC(=O)c4cccnc4)n(CC4CCCO4)c3nc12 (configuration not stated) | 18.4 µM (active) |
| O=C(C(=O)N1CCc2ccccc2C1)N1CCc2ccccc2C1 | inactive |
| O=C(C1CCN(Cc2ccc(Cl)cc2)CC1)N1CCN(Cc2ccc3c(c2)OCO3)CC1 | inactive |
| CCOc1cc(C=NNC(=O)CCCC(=O)NN=Cc2ccc(O)c(OCC)c2)ccc1O | inactive |
| Cc1cccc(C)c1NC(=O)CN(C)C(=O)CCC(=O)c1ccccc1 | inactive |
| COc1cccc(NC(=O)CN(C)CC(=O)c2c(N)n(Cc3ccccc3)c(=O)n(C)c2=O)c1 | inactive |
| CC1C(=O)N(Cc2ccccc2)c2ccccc2N1C(=O)c1ccccc1 (configuration not stated) | inactive |
| COc1ccc(-c2nc3cnccn3c2NC2CCCCC2)cc1-c1cccc(Cl)c1 | 5.17 µM (active) |
| O=S(=O)(O)c1cc2onnc2c2ccccc12 | inactive |
| Cc1ccc(S(=O)(=O)N2CCCCC2)cc1C(=O)N1CCN(CCO)CC1 | inactive |
| CCO[C@@H]1OC(C(N)=O)=C[C@H](c2ccc(Br)cc2)[C@H]1CCCO | inactive |
| Cc1cc([N+](=O)[O-])ccc1NS(=O)(=O)c1ccccc1 | inactive |
| COC(=O)[C@]1(CC(C)C)N[C@H](c2ccc(SC3CCCCC3)cc2)[C@@H]2C(=O)N(C)C(=O)[C@@H]21 | inactive |
| C=CCSc1nc2c(c(=O)[nH]c(=O)n2C)n1Cc1ccccc1 | 1.64 µM (active) |
| Oc1ccc(CNc2ccccc2O)cc1 | 20.6 µM (active) |
